# Reference: PubChem BioAssay AID1347426 (Functional Genomics Laboratory (NCATS/FGL), 2020)
# Hit rate of the full screen: of about 31,000 sequences, about 1,400 (4.5%) were called active. This is one part of a sample in which actives are shown more often than they occur. Values without a mark were called inactive.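 How the source made its calls: active means median seed-adjusted z-score above 1 or below -1; inactive means the rest.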
# Assay: Novel Modifiers of Survival Motor Neuron (SMN) Protein: Gene Identification via Genome-wide siRNA Screen
# Conditions: HEK293T SMN2-luciferase reporter, siRNA knockdown, 72 h; actives lie on both sides
# From the text: Spinal muscular atrophy (SMA) is the most common neuromuscular autosomal recessive disorder and one of the leading genetic causes of infant death. SMA results from mutations inducing loss of function or deletion in the survival of motor neuron-1 gene (SMN1), leading to deficiency of the survival motor neuron (SMN) protein. Although a second nearly identical gene, SMN2, is retained in humans, its expression primarily produces an aberrantly spliced isoform that is largely unstable and quickly degraded. We performed a genome-wide RNAi screen using a cell-based reporter assay to identify genes and pathways that modulate SMN protein stability. The screen identified over 200 genes that led to the greatest increase or decrease in luciferase expression.
# Using HEK293T cells stably expressing a luciferase reporter that combines the promoter and splicing based cassettes in tandem with the major portion of the native SMN2 cDNA with luciferase, we performed a genome-wide RNAi screen to identify modulators of SMN protein levels. Luciferase is expressed when full-length SMN protein is generated with luminescence signal proportional to SMN protein levels. Our luciferase-based reporter assay was used to screen Ambion Silencer Select Human Druggable Genome siRNA library (10418 genes, 3 unique siRNAs per gene) using lipid-based reverse transfection.
# Briefly, 1 pmol of each siRNA was spotted to a well of a 384-well plate (Corning, Corning, NY) and 20 microL of serum-free DMEM containing […] of Lipofectamine RNAiMax (Life Technologies, Carlsbad, CA) was then added to each well. Transfected cells were maintained at 37 degrees C in 5% CO2 for 72 hours, 20 microL of ONE-Glo Reagent (Promega) was added to wells for luciferase quantification. Raw luminescence reads were normalized to Ambion(R) Silencer(R) Negative Control #2 siRNA, then log10 transformed. A robust statistical measure of median absolute deviation (MAD) to standardize siRNA activities from each screen. Common Seed Analysis was used to help prioritize clean hits as opposed to those appearing to arise from seed based off-target effects. Candidate modulators were defined as the genes having a MAD score greater than 1.0 or less than -1.0.
row,Sequence,median seed-adjusted z-score
1,CAAUGAAGAUAUGUUUAGATT against WBP5,0.452
2,CAUUCACGGAGAUAAGAAATT against ALDH1L1,0.0289
3,GAAGGAUGGGUGGACGUAATT against NALCN,-0.266
4,GCACCUCUCUGCUAACUGUTT against PGC,0.884
5,GAAGCUCUCUUGACUAUGATT against FKBP3,-0.102
6,GCAACGUGGACAUUGGUGATT against SOX10,-0.255
7,CCAUCUCGACUGACAAGAATT against TNNI3K,-0.178
8,GCAAGGCUAUUAUAGAUCATT against CTNNA3,0.249
9,CAGGAUCUACGAUAAGGUATT against ACSL5,0.109
10,GUCUUAGAAUGAGUAGCAATT against KCNMA1,0
11,CGAACGACAGUUCCACAAATT against PDE6A,1.25 (active)
12,CCAUAAUGAUAGAGUUUAATT against SLC24A4,0.0358
13,GGAACAUCAUUCUACCCAATT against KIF15,-0.873
14,CUCCUGUACUCUUCAGAGATT against PTOV1,0.115
15,CCAUCACCUUCAAUCCGCUTT against PEMT,0.0218
16,GUUCCGUACAGAUAAAGGATT against SAE1,0.831
17,GGUCAUGCAGGGUUGGAAATT against ALDH1B1,0.105
18,GCGGCUAACAGGAUAUGUATT against ACTN2,0.165
19,GAGUUAUACGAUCCAUGUATT against TXNL4A,-0.42
20,GCCUCAGAGUUCACGGACATT against ROBO4,-0.431
21,CCAUGUCAGUCCUAGGAAATT against ATRIP,0.353
22,GAACGUACUCUUGCUUAUATT against ATP6V1D,0.594
23,AGAUGUUCUGAGGCUGAUATT against OASL,1.02 (active)
24,GUGCGAAAGAGAAUCUUAATT against SPIRE1,0.336
25,GGACCAUCGGGAUCAUCAATT against P2RX3,-0.44
26,CAACUUGCCUUGUUAACCATT against ZDHHC2,0.133
27,GGACUCUACCUGACAGAAATT against CAPN13,0.208

row,Sequence,median seed-adjusted z-score
1,GGCUAACAUUAGAACACUUTT against MED6,-2.15 (active)
2,GCUCAGAUGUUAUUCGGGATT against SKIV2L,0.209
3,GCUCGGACUUCAACAACUATT against PPAP2C,-1.12 (active)
4,GUAACUGCAUUCAACUUGATT against OSMR,0.548
5,CACCGGAGGUUUAUCACAATT against AMDHD2,-0.0707
6,GGAUGUCAACUGUGCUUUUTT against MED24,-2.3 (active)
7,GAAAGACAGAUCAAGAUUUTT against HOXB7,-0.153
8,GCAGACAAGUCAACCGUGATT against FRK,-0.14
9,GAAACCCGGUGAAAAGAAATT against VARS2,0.288
10,GCAUGUUAUCGAAGGGUUUTT against PHC2,0.177
11,GAAACGAACUGGGCAGUAUTT against FGF2,0.0208
12,GGAUAUGAGUUACAUGACATT against GALNT5,-0.279
13,GCCGCAACAUGGAAGUACATT against MAPK8IP3,0.734
14,CCAUAACCGCCACACCCUUTT against GPR153,-1.08 (active)
15,GGACAAGAACGGAAUUUCATT against SCLY,0.00396
16,GUACAGGCCCUACAUCAUUTT against LRP5,-1 (active)
17,GCAGAUCUCAUGUCCUCUATT against FPGS,-0.853
18,CGUCUUCCUUGUGCGCCUATT against COL20A1,-0.0033
19,CUACCACGCAGUCAACCUUTT against LTB4R2,-0.26
20,CGGCCGAAGUAGUAAAAGATT against ADA,-0.242
21,CAUUGUCAAUAUAACGAUUTT against GPR98,-0.509
22,GGAGUUCGAUGAGACAACATT against FABP3,-0.0786
23,AGACCUAGCAUGGACCAGATT against GUCY2E,0.61
24,GCAUCAAGAUUUUCCGCUUTT against SLC26A2,-1.25 (active)
25,GCAUCGACGUGAUCACCAUTT against GPR26,-1.33 (active)
26,GGACACGGGUGUCAUCCUATT against UBASH3A,-1.1 (active)
27,AGAUUAUCAUAUUGGGUGATT against RAB7B,0
